# Assay results published in PubChem BioAssay (NCATS).
# Results filed as inconclusive are left out. Activity calls are given as the source filed them. Unless noted, calls follow the shape of the dose curve; as a rule, active = well fitted curve in the direction sought with a large enough effect; inconclusive = small, poorly fitted or top-dose-only effect, or another doubt; inactive = no such curve, though single readings can be large; an effect the other way counts as inactive or inconclusive.
# Key:
# [1] = MultiTox-Fluor Cytotoxicity Assay - LYMP1-003 - Live Cells (AID 962); conditions: LYMP1-003 lymphoblastoid cells, MultiTox-Fluor live-cell protease fluorescence; series mostly up to 92.2 µM;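 also: potency is read from the fitted curve at half-maximal effect; cells exposed to compound for 16 hours at 37 °C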
# Outline: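 Human lymphoblastoid line LYMP1-003 in complete culture medium, treated 16 hr with titrated compounds. Viable cells quantified via cell-permeant GF-AFC substrate fluorescence; AC50 derived by Hill fitting.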
# [2] = Cell Viability - LYMP1-003 - Assay at 24 hr (AID 963); conditions: LYMP1-003 lymphoblastoid cell viability; series mostly up to 92.2 µM; also: potency is read from the fitted curve at half-maximal effect
# Outline: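 The lymphoblastoid line was treated with titrated compounds for 24 hours, and viable cell number estimated from luciferase-based ATP luminescence.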
# [3] = Cell Viability - LYMP1-003 - Assay at 40 hr (AID 964); conditions: LYMP1-003 lymphoblastoid viability; series mostly up to 92.2 µM; also: potency is read from the fitted curve at half-maximal effect; nearly all actives have a fitted effect of over 60% in size
# Outline: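 Acute toxicity is scored as a concentration-dependent loss of intracellular ATP in LYMP1-003 cells (2500/well, complete medium) after 40 hr at 37 C, measured by CellTiter-Glo luminescence; AC50 values derive from standard Hill modelling.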
# [4] = Cell Viability - LYMP1-002 - Assay at 24 hr (AID 993); conditions: LYMP1-002 lymphoblastoid cells viability; series mostly up to 92.2 µM; also: potency is read from the fitted curve at half-maximal effect
# Outline: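 Viability was judged from intracellular ATP using a luciferase read-out, following a 24-hour compound incubation at 37 C of lymphoblastoid cells seeded at 2500 per well. Concentration-response data were fitted to the Hill equation for AC50.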
# [5] = Cell Viability - LYMP1-002 - Assay at 16 hr (AID 948); conditions: LYMP1-002 lymphoblastoid cell viability; series mostly up to 92.2 µM; also: potency is read from the fitted curve at half-maximal effect
# Outline: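 LYMP1-002 human lymphoblastoid cells, 2500/well; 5 hr 37 C; cpd 16 hr 37 C; CellTiter-Glo 30 min RT; luminescence (ATP). Concentration-response, Hill-fit AC50. Pos ctrl tetraoctylammonium bromide.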
# [6] = Cell Viability - LYMP2-004 (AID 966); conditions: LYMP2-004 lymphoblastoid cell viability, qHTS; series mostly up to 92.2 µM;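 also: potency is read from the fitted curve at half-maximal effect; cells exposed to compound for 24 h; nearly all actives have a fitted effect of over 65% in size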
# Outline: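 Viable-cell number estimated from ATP luminescence (CellTiter-Glo) in 2500 human lymphoblastoid cells/well after 24 hr at 37 C with compound. AC50 fitted to the standard Hill equation.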
# [7] = Cell Viability - LYMP2-009 (AID 968); conditions: LYMP2-009 lymphoblastoid cell viability; series mostly up to 92.2 µM;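 also: potency is read from the fitted curve at half-maximal effect; cells exposed to compound for 24 h at 37 °C; nearly all actives have a fitted effect of over 55% in size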
# [8] = Cell Viability - LYMP2-025 (AID 976); conditions: LYMP2-025 lymphoblastoid cell viability; series mostly up to 92.2 µM;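 also: potency is read from the fitted curve at half-maximal effect; cells exposed to compound for 24 h at 37 °C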
# Outline: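 Luminescent ATP readout after 24 hr treatment of a human lymphoblastoid line (LYMP2-025, 2500 cells/well, 37 C). Reagent developed 30 min at room temperature; AC50 fitted with the Hill equation.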
# [9] = Cell Viability - LYMP2-002 (AID 977); conditions: LYMP2-002 lymphoblastoid cell viability, qHTS; series mostly up to 92.2 µM;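 also: potency is read from the fitted curve at half-maximal effect; compound exposure lasted 24 h at 37 °C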
# Outline: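 In this qHTS viability screen, 2500 human lymphoblastoid cells per well receive compound for 24 hr at 37 C, and luciferase-based ATP luminescence gives the viability signal. Tetraoctylammonium bromide serves as positive control.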
# [10] = Cell Viability - LYMP2-022 (AID 987); conditions: LYMP2-022 lymphoblastoid cell viability; series mostly up to 92.2 µM; also: potency is read from the fitted curve at half-maximal effect; nearly all actives have a fitted effect of over 55% in size
# Outline: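 In this qHTS cytotoxicity screen, compound titrations were incubated 24 hr at 37 C with human lymphoblastoid cells in complete medium. Luciferase-based ATP luminescence provided the viability signal.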
# [11] = qHTS assay to identify small molecules that stimulate interleukin-8 (IL-8) secretion (AID 651758; active = well fitted activation curve with a large enough effect in the signal ratio; the % refers to the signal ratio; also: potency is read from the fitted curve at half-maximal effect); conditions: HTRF ratio (665/615); series mostly up to 92.2 µM
# Outline: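 Quantitative HTS in THP-1 monocytic cells at 2000 cells per well, with 16 hrs compound incubation at 37 C. IL-8 in the medium was then quantified by HTRF immunoassay, read after 1-3 hrs at room temperature.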
# [12] = target: Luciferin 4-monooxygenase (Photinus pyralis) (UniProt P08659); assay: Biochemical firefly luciferase enzyme assay for NPC (AID 624030);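 also: purified P. pyralis luciferase at 10 nM with luciferin and ATP substrate; nearly all actives have a fitted effect of over 70% in size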; conditions: purified P. pyralis luciferase, luminescence, 5 min; series mostly up to 58.6 µM
# Chain of Luciferin 4-monooxygenase (Photinus pyralis) (P08659 whole entry, looked up): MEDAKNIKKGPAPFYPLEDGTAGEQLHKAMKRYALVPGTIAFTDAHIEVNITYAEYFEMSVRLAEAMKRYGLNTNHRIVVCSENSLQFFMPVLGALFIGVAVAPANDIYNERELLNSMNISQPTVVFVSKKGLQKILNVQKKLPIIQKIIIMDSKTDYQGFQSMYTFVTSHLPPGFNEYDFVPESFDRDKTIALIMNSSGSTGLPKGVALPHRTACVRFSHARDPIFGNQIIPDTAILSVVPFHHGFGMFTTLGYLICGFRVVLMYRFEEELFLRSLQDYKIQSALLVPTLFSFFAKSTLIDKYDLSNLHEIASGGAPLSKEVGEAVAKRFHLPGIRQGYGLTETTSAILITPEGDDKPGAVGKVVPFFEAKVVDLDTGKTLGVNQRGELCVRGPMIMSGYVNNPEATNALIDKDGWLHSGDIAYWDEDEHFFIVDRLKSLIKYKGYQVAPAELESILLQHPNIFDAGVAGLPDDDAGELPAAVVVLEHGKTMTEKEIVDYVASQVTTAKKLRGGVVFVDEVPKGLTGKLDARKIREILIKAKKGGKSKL
# Outline: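 Counter-screen for direct inhibition of the luciferase enzyme by approved-drug library compounds, run at 10 nM enzyme in 50 mM Tris acetate (final). Luminescence was read within 5 min of enzyme-buffer addition and normalized to PTC124 versus DMSO (0%).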
# [13] = qHTS assay for small molecule antagonists of the retinoid-related orphan receptor gamma (ROR-gamma) signaling pathway - cell viability counter screen (AID 720652; active = well fitted curve in the direction sought with a large enough effect in the repeat runs; an effect the other way counts as inactive or inconclusive;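 also: potency is read from the fitted curve at half-maximal effect; compound exposure lasted 16 hr before ATP read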); conditions: RORgamma reporter cell line viability counter screen; series mostly up to 92.2 µM
# Outline: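 ATP-based viability readout in the ROR-gamma reporter CHO cells after 16 hr compound exposure under doxycycline induction.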
structure (smiles),measurement,setting,value
C=CC(=O)OCC(CO)(COC(=O)C=C)COC(=O)C=C,Potency,[1],3.98 µM (active)
same,Potency,[2],6.31 µM (active)
same,Potency,[3],3.98 µM (active)
same,Potency,[4],3.98 µM (active)
O=Nc1ccc(Nc2ccccc2)cc1,Potency,[5],10 µM (active)
same,Potency,[1],6.31 µM (active)
same,Potency,[2],10 µM (active)
same,Potency,[3],7.94 µM (active)
same,Potency,[6],7.94 µM (active)
same,Potency,[7],7.94 µM (active)
same,Potency,[8],10 µM (active)
same,Potency,[9],5.01 µM (active)
same,Potency,[4],7.94 µM (active)
c1cc(OCC2CO2)cc(OCC2CO2)c1 (stereo unspecified),Potency,[6],20 µM (active)
same,Potency,[7],39.8 µM (active)
same,Potency,[8],50.1 µM (active)
same,Potency,[9],39.8 µM (active)
same,Potency,[10],31.6 µM (active)
same,Potency,[11],42.2 µM (active)
CC1(C)CC/C(=C\c2ccc(Cl)cc2)C1(O)Cn1cncn1 (stereo unspecified),Potency,[12],inactive
C=C1CC[C@H](O)C/C1=C/C=C1\CCC[C@]2(C)[C@@H]([C@H](C)CCCC(C)C)CC[C@@H]12,Potency,[13],66.8 µM (active)
